Source: PubChem (National Center for Advancing Translational Sciences (NCATS))
The list is not random: actives were taken first. Their share in the collection is about 2.7%.
GLP-1R agonist: agonists of human GLP-1 receptor; P43220; HEK293 GLP-1R CRE-luciferase, luminescence, 4-6 h; cells express a hypersensitive GLP-1R form; Potency, µM (doses to about 45.6 µM), for inactives: top-dose activation, most hits filed as activators; 380,000 tested, 0.007% active; also: % of control where 0% means no effect
Target sequence (P43220 whole entry, looked up): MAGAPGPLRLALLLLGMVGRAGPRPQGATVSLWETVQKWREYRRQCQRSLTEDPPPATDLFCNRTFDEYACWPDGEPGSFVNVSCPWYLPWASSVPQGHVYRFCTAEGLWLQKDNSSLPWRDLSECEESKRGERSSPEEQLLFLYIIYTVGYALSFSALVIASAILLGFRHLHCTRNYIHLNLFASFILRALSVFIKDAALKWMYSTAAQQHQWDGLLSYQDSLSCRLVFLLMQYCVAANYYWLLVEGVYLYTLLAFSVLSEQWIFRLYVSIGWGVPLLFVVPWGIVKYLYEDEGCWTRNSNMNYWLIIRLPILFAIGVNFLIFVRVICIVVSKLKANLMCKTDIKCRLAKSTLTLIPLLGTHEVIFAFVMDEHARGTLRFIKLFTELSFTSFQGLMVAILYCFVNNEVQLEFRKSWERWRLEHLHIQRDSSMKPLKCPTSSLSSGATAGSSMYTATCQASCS
GLP1R cytotox: cytotoxic in the GLP-1 receptor inverse agonist counter-screen | HEK293 cAMP-luciferase reporter cells, luminescence, 24 h | Potency, µM (highest dose often 38.3 µM), for the others: top-dose activity change, negative = inhibition, hits mostly inhibitors | 410,000 tested, 0.13% active | AID 624418;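 also: loss of luciferase light is scored as toxicity; % is scaled to controls: 0 for no effect and ±100 for the full control effect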
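To flag toxic compounds, the library was rerun on cells for 24 hr at 37 deg C and 5% CO2. Viability-linked luminescence was captured 12 min after adding luciferase detection reagent.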
BRCA1 expr act: activators of BRCA1 expression; MCF7-BRCA1-FFLuc reporter, luminescence, 48 h; response scale: scaled: vehicle 0%, 10 µM genistein 100%; Potency, µM (top dose mostly 46.1 µM), inactives show at the highest dose activation, usual class: activators; 380,000 tested, 1.1% active; AID 624202; also: nearly all actives have a fitted effect of over 80% in size
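Luminescence from a BRCA1-driven firefly luciferase in MCF7 cells was read after 48 h compound exposure at 37 C. Data normalized against DMSO and a 10microM genistein activation control, then curve-fitted across the titration.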
GLP-1R inv ag: acts as inverse agonist at human GLP-1 receptor; P43220; HEK293 GLP-1R CRE-luciferase, luminescence, 24 h; GLP-1R form is constitutively active; Potency, µM (doses to about 38.3 µM), inactives show top-dose activity change, negative = inhibition, hits mostly inhibitors; 410,000 tested, 1.6% active; AID 624417; also: % is scaled to controls: 0 for no effect and ±100 for the full control effect; nearly all actives have a fitted effect of over 55% in size
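qHTS in 1536-well format: reporter HEK293 cells expressing constitutive GLP-1R activity in DMEM + 10% Nu serum, 24 hr with compounds at 37 deg C, luminescence read after 12 min with detection reagent.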
a7 integrin act: activators of alpha7 integrin expression for muscular dystrophy | alpha7betagal myoblasts, beta-gal FDG fluorescence, 48 h | Potency, µM (series often up to 38.3 µM), inactives show at the highest dose activation, most hits filed as activators | 350,000 tested, 0.064% active;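 also: 100% = response of the positive control SU9516; nearly all actives have a fitted effect of over 60% in size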
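alpha7betagal+/- myoblasts (passage 13, 250/well) treated 48 h at 37C with compounds at 1:260 dilution of DMSO stock. Lysed, then beta-galactosidase activity read as FDG fluorescence (ex 480/em 540) after 30 min, with pre-read for autofluorescence.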
The depositor's hits bear a star; ! = not confirmed by another sample; [ ] = dose if it differs, or a comment. Calls follow the shape of the dose curve; as a rule, active = well fitted curve in the direction sought with a large enough effect; inconclusive = small, poorly fitted or top-dose-only effect, or another doubt; inactive = no such curve, though single readings can be large; an effect the other way counts as inactive or inconclusive. Potency is read from the fitted curve at half-maximal effect.

Screening CCN(c1ccccc1)c1ncnc2c1cnn2-c1ccccc1 returned GLP-1R agonist inconclusive, GLP1R cytotox 1%, BRCA1 expr act 5µM*, GLP-1R inv ag inconclusive and a7 integrin act -2%.
COc1ccc(N/N=C(\C#N)C(=N)N2CCCCC2)cc1 was read as GLP-1R agonist -3%, GLP1R cytotox inconclusive, BRCA1 expr act 7.9µM*, GLP-1R inv ag inconclusive and a7 integrin act -25%.
CCc1ccc(S(=O)(=O)Nc2cccc(-c3ccc(N4CCC(C)CC4)nn3)c2)s1 was read as GLP1R cytotox -8% and GLP-1R inv ag inconclusive.
`CCOc1ccc(NC(=S)N(Cc2ccc(Cl)cc2)Cc2ccco2)cc1` gave GLP-1R agonist -3%, GLP1R cytotox -17%, BRCA1 expr act -32%, GLP-1R inv ag 11µM* and a7 integrin act -44%.
For Cc1ccc(-n2ncc(C(=O)N3CCN(Cc4ccccc4)CC3)c2C2CCN(C(=O)OC(C)(C)C)CC2)c(C)c1 the results were GLP1R cytotox 5% and GLP-1R inv ag 6%.
Screening COc1cc(C(=O)O[C@H]2C/C(C)=C/CC[C@@]3(C)O[C@@H]3[C@H](O)[C@@H]2C(C)C)cc(OC)c1OC returned GLP-1R agonist 8%, GLP1R cytotox 6%, BRCA1 expr act -37%, GLP-1R inv ag 13µM* and a7 integrin act -8%.
For CCOC(=O)N1CCN(C(=O)CSc2cc(C)nc3c(-c4ccccc4OC)c(C)nn23)CC1 the results were GLP-1R agonist 6%, GLP1R cytotox inconclusive, BRCA1 expr act -10%, GLP-1R inv ag 13µM* and a7 integrin act -18%.
Screening C[C@@H]1CC=C[C@H]2[C@H]1C(=O)N(Cc1ccccc1)[C@H]2c1ccc2ccccc2c1 returned GLP-1R agonist 1%, GLP1R cytotox 33%, BRCA1 expr act -22%, GLP-1R inv ag inconclusive and a7 integrin act 5%.
`CCCN(CCc1cccs1)[C@H]1CCc2c(O)cccc2C1` gave GLP-1R agonist 14%.
For COc1ccc(NC(=O)c2cc(C)nc3c2c(C)nn3-c2cccc(Cl)c2C)c(OC)c1 the results were GLP1R cytotox 10% and GLP-1R inv ag 33%.
O=C1/C(=C/c2ccccc2)SC(=S)N1CCCC(=O)N1CCCCC1CCO (configuration not stated) was read as GLP-1R agonist -3%, GLP1R cytotox 0%, BRCA1 expr act -63%, GLP-1R inv ag 5µM* and a7 integrin act -48%.
For CCOC(=O)c1cc(S(=O)(=O)NCc2cccc(Cl)c2)[nH]n1 the results were GLP1R cytotox -3% and GLP-1R inv ag 4%.
COC(=O)c1cn(CC(=O)NCc2ccco2)c2ccccc12 was read as GLP-1R agonist -8%, GLP1R cytotox 1%, BRCA1 expr act 47%, GLP-1R inv ag -12% and a7 integrin act 15%.
`CCCc1nnc(NC(=S)Nc2ccccc2)s1` gave GLP-1R agonist -2%, GLP1R cytotox inconclusive, BRCA1 expr act 2.2µM*, GLP-1R inv ag inconclusive and a7 integrin act 25%.
`O=C(NCCc1ccc(F)cc1)N[C@@H](Cc1ccccc1)C(=O)O` gave GLP-1R agonist 4%, GLP1R cytotox -41%, BRCA1 expr act 2%, GLP-1R inv ag -4% and a7 integrin act 11µM*.
For COc1cccc(NC(=O)Nc2ccc3c(c2)nc(C)n3C)c1 the results were GLP-1R agonist -1%, GLP1R cytotox 2%, BRCA1 expr act 50%, GLP-1R inv ag inconclusive and a7 integrin act 39%.
For Cc1cc(C)c(C)c(S(=O)(=O)N2CCSCC2)c1C the results were GLP-1R agonist -3%, GLP1R cytotox 0%, BRCA1 expr act -4%, GLP-1R inv ag 10µM* and a7 integrin act -49%.
COc1ccccc1C(=O)NCCOc1ccc(C(C)(C)C)cc1 was read as GLP-1R agonist 0%, GLP1R cytotox 6%, BRCA1 expr act -19%, GLP-1R inv ag inconclusive and a7 integrin act 8.9µM*.
`CC(C)=C1C(=O)NN(c2cccc(Cl)c2)C1=O` gave GLP-1R agonist 0%, GLP1R cytotox -7%, BRCA1 expr act -28%, GLP-1R inv ag 10µM* and a7 integrin act 9%.
Screening Cn1ncc(Br)c1C(=O)NC12CC3CC(CC(C3)C1)C2 returned GLP-1R agonist 6%, GLP1R cytotox -16%, BRCA1 expr act -3%, GLP-1R inv ag 10µM* and a7 integrin act -9%.
Screening CCc1ccc(-c2nnn(CCC#N)n2)cc1 returned GLP-1R agonist 26%, GLP1R cytotox 2%, BRCA1 expr act 13µM*, GLP-1R inv ag 32% and a7 integrin act -8%.
Screening COc1cccc(C(=O)NCCSc2ccc(F)cc2)c1 returned GLP-1R agonist 8%, GLP1R cytotox -3%[7.66 µM], BRCA1 expr act 11µM*, GLP-1R inv ag -5%[7.66 µM] and a7 integrin act 8%.
O=C(NCc1ccccn1)Nc1cc(Cl)ccc1Cl was read as GLP-1R agonist 6%, GLP1R cytotox 1%, BRCA1 expr act 14%, GLP-1R inv ag -28% and a7 integrin act inconclusive.
`COC(=O)c1cc(Cl)c(NC(=O)c2ccc(C(C)(C)C)cc2)cc1OC` gave GLP-1R agonist 0%, GLP1R cytotox -2%, BRCA1 expr act 3.5µM*, GLP-1R inv ag -4% and a7 integrin act -17%[7.66 µM].
O=C(NC(=S)Nc1ccc(N2CCCCC2)c(Cl)c1)c1cccs1 was read as GLP-1R agonist -4%, GLP1R cytotox 2.8µM*, BRCA1 expr act -10%, GLP-1R inv ag 0% and a7 integrin act -42%.
For O=C(NC1CCCCC1)N1CCN(c2ccccc2)CC1 the results were GLP-1R agonist -5%, GLP1R cytotox -10%, BRCA1 expr act 0%, GLP-1R inv ag -13% and a7 integrin act -6%.
O=C(N/N=C/c1cnc(N2CCCCC2)s1)c1ccc(Cl)cc1 was read as GLP-1R agonist 14%, GLP1R cytotox -22%, BRCA1 expr act -39%, GLP-1R inv ag -2% and a7 integrin act -27%.
Screening Cc1ccc(NC(=O)Cn2ccn(Cc3ccc(Cl)cc3)c(=O)c2=O)cc1C returned GLP1R cytotox 0% and GLP-1R inv ag -16%.
Cc1ccc(CNc2nc(-c3ccco3)nn2C(=O)c2ccccc2[N+](=O)[O-])cc1 was read as GLP1R cytotox 6% and GLP-1R inv ag inconclusive.
